Consider 40 molecules from PubChem BioAssay (NCI).

Structures are written as SMILES. About 83,000 compounds went through this panel and 20% of them were active in at least one assay; those are over-represented in the sample as a whole.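 The endpoint reported here, percent growth, reads 100 for growth as untreated, 0 for no net growth and -100 for all cells dead.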 Unmarked numbers belong to inactive results. The source made the active and inactive calls. The calls were made as follows: active = growth percent below 10; inactive = the rest.

For this assay, the system named is MDA-MB-468 breast. Put plainly: NCI-60 one-dose screen, 48 h (100 = growth as untreated, 0 = no growth, -100 = all killed). The following applies: 10 µM unless noted.
Consider `NC(=O)N1N=C(c2ccc(Cl)cc2)CC1c1cn(-c2ccccc2)nc1-c1ccc(Cl)cc1` (stereo not given), for which the growth was 69.1%.

Turning to `Cc1[nH]c2ccc(F)cc2c1CCNC(=O)C1CCN(C(=O)c2ccc(-c3ccccc3)cc2)CC1`, the growth was 48.5%.

`Cn1cc(C(=O)c2nc(-c3c[nH]c4ccc(Br)cc34)no2)c2cc(F)ccc21`: the growth was 108%.

As to `COc1ccc(C2CC(c3cc(OC)c(OC)c(OC)c3)=NN2C(C)=O)cc1OCC(=O)Nc1nc2ccc(C(F)(F)F)cc2s1` (stereo not given), the growth was 84.1%.

For the molecule `CCCCCCCCn1ccc2cc(NC(=O)Cn3cc(CN4CCCCC4)nn3)ccc21`, the growth was -14.6% (active).

Consider `O=C(CCc1nnc2sc(-c3ccc(Cl)cc3Cl)nn12)c1nc2ncccc2[nH]1`, for which the growth is -66% (active).

On to `COc1ccc2[nH]c(C(=O)N3CCN(C(=O)OCc4ccc5c(Cl)cc(Cl)c(O)c5n4)CC3)cc2c1`, for which the growth was -76.5% (active).

For `CCCCC[C@H]1CC=C2C(=O)C(Cl)=C[C@@H]2CC=CCCCC(=O)O[C@@H](CCCCC)CC=C2C(=O)C(Cl)=C[C@@H]2CC=CCCCC(=O)O[C@@H](CCCCC)CC=C2C(=O)C(Cl)=C[C@@H]2CC=CCCCC(=O)O1`, the growth was 50.2% [8 µM].

As to `Cn1ccc(Cc2cnc(N)s2)n1`, the growth is 103%.

For the molecule `C=CCNc1ccc2c3c(cccc13)C(=O)N(N1C(=O)c3cccc4cccc(c34)C1=O)C2=O`, the growth was 101%.

Regarding `Cc1cccc(-[n+]2noc(N)n2)c1`, the growth is 96.4%.

Regarding `Cc1[nH]n(C(N)=S)c(=O)c1N=Nc1ccc(S(=O)(=O)Nc2ccncn2)cc1`, the growth was 86.4%.

`CCOC(=O)C1=C(C)N2C(=NC3=C(CCCC/C3=C\c3ccccc3)C2c2ccccc2)S1` (stereo not given): the growth is 103%.

Take `N/C(=N\c1nc2c(Br)cccc2s1)C(Br)Br`: the growth is -58.8% (active).

For `Nc1ccc(CC[C@H]2CCC/C=C/[C@@H]3C[C@H](O)C[C@H]3[C@H](O)/C=C/C(=O)O2)cc1`, the growth is -27.3% (active).

Turning to `Oc1c(Cl)cc(Oc2cc(Cl)c(O)c(CN3CCOCC3)c2)cc1CN1CCOCC1`, the growth is 84%.

For `NC(=NCCCOc1ccc(F)cc1)Nc1ccc(Cl)cc1`, the growth is 12.5%.

Regarding `COc1cccc(/C=C(/C)c2ccc3cccc(OC)c3[o+]2)c1O`, the growth is 95.9%.

In the case of `CCOC(=O)C(CCC#N)(CCC#N)C(=O)OCC`, the growth is 99.9%.

Regarding `CCCCN1CCN(c2ccc3nc(-c4ccc5nc(-c6ccc(OC)c(OC)c6)[nH]c5c4)[nH]c3c2)CC1`, the growth was -74.9% (active).

As to `CN(C)c1ccc(C(C#N)(c2ccccc2)c2ccc(N(C)C)cc2)cc1`, the growth was 82.8%.

For the molecule `C=C(C)[C@@H]1C[C@@H]2Cc3ccc(Cl)c(C)c3N1O2`, the growth was 96.3%.

`O=C(Nc1nc2ccccc2s1)Nc1ccc([N+](=O)[O-])cc1Cl`: the growth was 89.9%.

As for `COc1cc(/C=N/NC(=O)c2ccccc2Nc2cccc(C(F)(F)F)c2)ccc1O`, the growth was 28.3%.

On to `CC1=CC2OC34COC3CC(OC(=O)C(F)(F)F)C4(C)C2(C)CC1` (stereo not given), for which the growth is 87.5%.

Regarding `CCCNC(=O)Oc1ccc(/C(=C(/CC)Cc2ccccc2)c2ccc(OCCN(CC)CC)cc2)cc1`, the growth was 68.6%.

As for `CC(=O)Nc1nc2c(s1)CCc1c-2cn(S(=O)(=O)c2ccccc2)c1-c1ccccc1`, the growth is 61.6%.

Regarding `CC(C)(C)[Si](C)(C)OC1[C@@H](O[Si](C)(C)C(C)(C)C)[C@@H](CNC(=O)NC(=O)NC(=O)CCl)O[C@H]1n1cnc2c(NC(=O)Nc3ccccc3)ncnc21` (stereo not given in full), the growth is 106%.

For `O=C(NCc1ncc[nH]1)c1ccc(-c2nc3ccc4[nH]ncc4c3c3c2CCCC3)cc1`, the growth was -47.1% (active).

As to `Cc1nc(N)sc1Sc1nc2ccc(Cl)cc2c(=O)n1-c1ccc(Oc2ccccc2)cc1`, the growth is 76.6%.

For `CN1C2C=CC(=O)C1C1C(=O)N(c3ccccc3)C(=O)C12` (stereo not given), the growth was 0.669% (active).

For the molecule `COc1cc(Nc2ncccc2C(=O)NCc2cn(Cc3cccc(Oc4ccccc4)c3)nn2)cc(OC)c1`, the growth was 18.6%.

`O=C1Nc2ccccc2/C1=C/c1cccn1CCCCCn1c2ccccc2c(=O)c2ccccc21`: the growth is 37.6%.

In the case of `CN1CCN(Cc2ccc(NC(=O)c3[nH]ncc3Nc3ncnc4sccc34)cc2)CC1`, the growth is 15.8%.

In the case of `C=C1CCC2C3(C)COC(c4cccc(Cl)c4)OC3CCC2(C)C1/C=C/C1=CCOC1=O` (stereo not given), the growth was 43.6%.

For the molecule `O=C(Nc1cccc2ccccc12)NC1CC1`, the growth is 96%.

As for `Cc1c2cc[nH]c(=O)c2c(C)c2c1[nH]c1ccc(OC(=O)c3ccccc3)cc12`, the growth is 12.6%.

Regarding `O=C(Nc1cccnc1Nc1ccc(F)cc1)c1cn(Cc2cccc(Oc3ccccc3)c2)nn1`, the growth is 63.5%.

Take `O=C1CC(c2ccc(O)c(O)c2)Oc2cc(O)c([C@@H]3O[C@H](CO)[C@@H](O)[C@H](O)[C@H]3O)c(O)c21` (stereo not given in full): the growth was 106%.

`CCCCCc1ccc(S(=O)(=O)Nc2cc(-c3csc(NC(=O)CN4CCN(C)CC4)n3)ccc2OC)cc1`: the growth was 35.2%.
